# Screening data deposited in PubChem BioAssay by National Center for Advancing Translational Sciences (NCATS).
# Hits are enriched below; roughly 7.4% of the tested compounds scored in any of these assays.
# CRE-bla Fsk: alters forskolin-stimulated CRE reporter signaling in CHO cells; AID 662; CHO CRE-bla reporter (cAMP response element driving beta-lactamase), forskolin EC10, beta-lactamase ratio; 71,000 tested, 2.5% active; Potency, µM (top dose mostly 38.2 µM), without a hit: at the highest dose activity change, negative = inhibition, usual class: activators; active means well fitted activation curve with a large enough effect in the signal ratio, with a control signal flat, not every such curve was filed as active; inconclusive means small, poorly fitted or top-dose-only effect, or effect the other way, or a change in a side signal; the % refers to the signal ratio; further: % of control where 0% means no effect
#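 Reporter-gene assay: CHO cells with beta-lactamase behind cAMP responsive elements, co-treated with compound and EC10 NKH 477 for 3 hours at 37 degrees Celsius. Activity came from the 460/530 nm CCF4 emission ratio.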
# TSHR agonist: TSH receptor (human) agonism. AID 926. Potency, µM (doses to about 57.1 µM), inactives show at the highest dose activation, hits mostly activators. 73,000 tested, 0.48% active. P16473. HEK293-CNG-TSHR cells (CNG channel as cAMP sensor), membrane potential dye, cAMP; active means well fitted activation curve with a large enough effect in the main read-out, with a control signal flat, not every such curve was filed as active; inconclusive means small, poorly fitted or top-dose-only effect, or a change in a side signal; inactive means no such curve, though single readings can be large or run the other way; % of control where 0% means no effect;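 further: the control signal comes from parental cells without the receptor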
#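 HEK 293 cells stably expressing TSHR and a cAMP-gated CNG channel; parental CNG-only cells as counterscreen. Cells preloaded 60 min with membrane potential dye plus 100 uM RO 20-1724, then compound 30 min; fluorescence read at 590 nm.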
# Tau filament bind: binders of human tau filaments; P10636; recombinant tau filaments, thioflavin S fluorescence, 15 h; filaments grown with octadecylsulfate alongside compound; Potency, µM (doses to about 57.1 µM), for the others: at the highest dose activity change, negative = inhibition; 71,000 tested, 2% active; AID 596;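 further: on the % scale 0 is the no-effect control and ±100 the full control effect; actives lower thioflavin S fluorescence by blocking filaments or displacing dye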
# Target sequence (P10636 whole entry, looked up): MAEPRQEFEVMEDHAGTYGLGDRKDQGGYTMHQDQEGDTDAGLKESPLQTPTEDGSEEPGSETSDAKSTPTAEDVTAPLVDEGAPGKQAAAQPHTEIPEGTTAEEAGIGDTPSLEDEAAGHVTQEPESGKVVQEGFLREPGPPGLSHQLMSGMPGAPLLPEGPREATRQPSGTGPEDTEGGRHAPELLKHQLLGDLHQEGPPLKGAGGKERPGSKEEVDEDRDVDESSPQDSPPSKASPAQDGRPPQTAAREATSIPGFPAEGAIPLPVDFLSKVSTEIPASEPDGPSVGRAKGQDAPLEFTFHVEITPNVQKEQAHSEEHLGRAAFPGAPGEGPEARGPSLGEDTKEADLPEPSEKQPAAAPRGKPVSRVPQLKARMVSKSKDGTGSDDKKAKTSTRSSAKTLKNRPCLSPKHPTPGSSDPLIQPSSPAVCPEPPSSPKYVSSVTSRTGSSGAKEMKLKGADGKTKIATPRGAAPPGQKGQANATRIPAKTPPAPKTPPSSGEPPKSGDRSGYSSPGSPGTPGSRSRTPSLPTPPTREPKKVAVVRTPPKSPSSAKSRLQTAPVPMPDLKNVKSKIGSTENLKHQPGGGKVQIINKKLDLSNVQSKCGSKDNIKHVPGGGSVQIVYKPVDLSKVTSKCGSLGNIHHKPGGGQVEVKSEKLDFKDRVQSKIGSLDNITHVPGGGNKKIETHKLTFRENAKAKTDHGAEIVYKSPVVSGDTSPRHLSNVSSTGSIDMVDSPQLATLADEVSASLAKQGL
#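 ThS-based fibril read: tau 1 uM final, inducer ODS 30 uM final, 37 C for 15 h, ex 450/em 510 nm.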
# HEK293 cAMP cs: raises cAMP in parental HEK293 cells, TSHR agonist counter-screen; AID 938; 73,000 tested, 2.5% active; Potency, µM (highest dose often 57.1 µM), inactives show at the top dose activation, usual class: activators; parental HEK293 CNG cAMP sensor, membrane potential fluorescence; further: % of control where 0% means no effect; nearly all actives have a fitted effect of over 55% in size
#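 Counterscreen for endogenous-receptor signalling: CNG-channel HEK 293 cells report cAMP rise by membrane depolarization. After 60 min dye equilibration with 100 uM RO 20-1724, compounds incubated 30 min before bottom-read fluorescence at 590 nm.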
# ERK AVP inh: blocks ERK signaling stimulated by vasopressin. HEK293-V1b, vasopressin-stimulated pERK AlphaScreen. Potency, µM (series often up to 57.5 µM), inactives show at the highest dose activity, negative = inhibition, most hits filed as inhibitors. 72,000 tested, 0.99% active; further: on the % scale 0 is the no-effect control and ±100 the full control effect; nearly all actives have a fitted effect of over 55% in size
#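 HEK293 cells stably expressing V1b receptor, seeded overnight in 1% FBS, were treated with compounds for 30 min at 37C, then stimulated 5 min with 25 nM vasopressin; phospho-ERK read by AlphaScreen SureFire after lysis.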
# Starred values were filed as active, the others as inactive; i = inactive; ? = inconclusive; . = not tested or not shown; [ ] = dose if it differs, or a comment. Unless noted, the call rests on the fitted dose curve; in most records, active means well fitted curve in the direction sought with a large enough effect; inconclusive means small, poorly fitted or top-dose-only effect, or another doubt; inactive means no such curve, though single readings can be large; an effect the other way counts as inactive or inconclusive. Potency means the concentration at half of the fitted maximal effect.
SMILES,CRE-bla Fsk,TSHR agonist,Tau filament bind,HEK293 cAMP cs,ERK AVP inh
c1cncc(-c2nc(NCc3cccs3)c3ccccc3n2)c1,?,32µM*,34%,14%,-23%
CCOC(=O)c1c(C)[nH]c2cc(Br)c(O)cc12,10µM*,-5%,-3%,-6%,-13%
N#Cc1c(-c2ccco2)cc(-c2ccc(F)cc2)nc1N,13µM*,?,-17%,?,5%
CC(C)=CCC/C(C)=C/COc1c2occc2cc2ccc(=O)oc12,.,.,.,.,-1%
Cc1ccc(S(=O)(=O)N(CC(=O)N2CCC(C(N)=O)CC2)Cc2ccc(F)cc2)cc1,-7%,4%,4%,2%,-2%
COC(=O)CSc1nc(-c2ccccc2)cc(-c2ccco2)c1C#N,11%,?,-11%,?,-10%
COc1cccc(Cn2c(=O)c(-c3cccs3)nc3cncnc32)c1,?,6%,?,16%,?
O=C(O)C[C@@H](C(=O)O)c1ccccc1[N+](=O)[O-],-10%[7.6 µM],?,-5%[11.4 µM],?,7%[11.5 µM]
CC(=O)c1c(C(C)=O)c(C)n(NC(=O)c2cccnc2)c1C,?,?,2%,4µM*,?
CCOc1ccccc1/C=C(\C#N)C(N)=O,-7%[7.6 µM],3%[11.4 µM],-4%[11.4 µM],12%[11.4 µM],-9%[11.5 µM]
CCCn1c(=NC(=O)c2ccncc2)c(C#N)cc2c(=O)n3cccc(C)c3nc21,1µM*,-2%,338%,0%,-4%
COC(=O)[C@@H]1CCCN1C(=O)[C@@H](C)CO,.,-3%[11.4 µM],.,-7%[11.4 µM],0%[11.5 µM]
CCOC(=O)c1c(-c2ccccc2)csc1NC(=O)c1nn(CC)cc1Br,2.5µM*,-4%,45%,4%,17%
COc1cc([C@H]2c3cc4c(cc3[C@@H](O[C@H]3O[C@H]5CO[C@@H](C)O[C@H]5[C@@H](O)[C@@H]3O)[C@@H]3COC(=O)[C@H]23)OCO4)cc(OC)c1O,-6%[17.1 µM],-20%[25.6 µM],10%[25.6 µM],2%[25.6 µM],-11%[25.7 µM]
O=C(Nc1ccc(CN2CCOCC2)cc1)c1cc2ccccc2o1,2%,10%,1%,14%,25µM*
Cc1cc(C)nc(SCNC(=O)c2ccc(F)cc2)n1,?,-6%,-12%,-3%,-3%
O=c1cnc2cnc(Oc3cccc(Cl)c3)nc2n1Cc1ccc(F)cc1,-3%,?,16µM*,?,-10%
COC(=O)c1ccc(OCC2c3cc(OC)c(OC)cc3CCN2C(=O)C2CC2)cc1 (configuration not stated),5µM*,?,12%,?,?
CNc1nc(-c2ccc(N(C)C)cc2)nc2ccccc12,?,?,i,-72%,-2%
COC(=O)c1ccc(NS(=O)(=O)c2ccc3c(c2)oc(=O)n3C)cc1,-3%,?,0%,1.3µM*,.
N#C/C(C(N)=O)=c1/ccc2c(c1)N1C3=C(CCCC3)CC3CCCCC31N=2 (configuration not stated),8%,?,5µM*,-106%,?
COc1cc2ccc([C@H](C)NCC#N)cc2cc1OC,1%[7.6 µM],3%[11.4 µM],0%[11.4 µM],-1%[11.4 µM],-13%[11.5 µM]
Cc1ccccc1-c1nnc2s/c(=C\c3ccc(N(C)C)cc3)c(=O)n12,8%,-2%,-4%,-5%,-7%
CCOCC(=O)O,6%,-5%,3%,8%,-3%
Cc1nc2cnc(Oc3ccccc3)nc2n(-c2ccccc2)c1=O,?,9%,-2%,17%,?
SMILES,CRE-bla Fsk,TSHR agonist,Tau filament bind,HEK293 cAMP cs,ERK AVP inh
CCCn1c(NC(=O)c2cccc(S(=O)(=O)N3CCCC3)c2)nc2ccccc21,?,?,28%,16µM*,?
C=CCn1c(SCC(=O)NCc2cccs2)nnc1C1CCCCC1,4%,-2%[11.4 µM],-5%,29%,16%
COc1cc2c3cc1Oc1c(OC)c(OC)cc4c1[C@@H](Cc1ccc(O)c(c1)Oc1ccc(cc1)C[C@@H]3N(C)CC2)CN(C)C4,-9%[7.6 µM],15%[11.4 µM],4%[11.4 µM],1%[11.4 µM],-3%[11.5 µM]
Cn1c(C(=O)N2CCCC(C(=O)NCCCSC3CCCCC3)C2)cc2sccc21 (configuration not stated),-9%,?,60%,?,16µM*
O=C(CSc1nnc(-c2cccnc2)n1Cc1ccco1)Nc1nc(-c2ccc(F)cc2)cs1,4%,.,76%,26%,?
COc1cccc(Cn2c(=O)c(-c3ccc(F)c(F)c3)nc3cncnc32)c1,?,-18%,10µM*,-12%,-21%
CCN(CC)c1nc(N)c2c(N)nc3c(c2c1C#N)CC(c1ccccc1)O3 (configuration not stated),10µM*,?,7%,?,?
C[N+](C)(N)CCC[N+](C)(C)N,-8%[7.6 µM],4%[11.4 µM],-6%[11.4 µM],2%[11.4 µM],0%[11.5 µM]
Cc1ccc([C@@H](O)c2cnc(C)n2Cc2ccccc2)cc1,?,0%[11.4 µM],5%[11.4 µM],8%[11.4 µM],-9%[11.5 µM]
CN(C)c1ccc2c(c1)OC(N)=C(C#N)C2c1cccc(F)c1 (configuration not stated),?,?,176%,32µM*,?
Cc1ccc2c(c1)N(CCC(=O)NCCCOC(C)C)C(=O)C(C)O2 (configuration not stated),13µM*,10%,-5%,6%,20%
CCc1c2c(nc3ccc(OC(=O)N4CCC(N5CCCCC5)CC4)cc13)-c1cc3c(c(=O)n1C2)COC(=O)[C@]3(O)CC,.,.,.,.,-9%
O=C(NCc1ccccc1)c1ccc(-c2ccccc2F)o1,-3%,32%,-6%,14%,16µM*
CCOC(=O)c1c(N)c(C#N)cn1-c1ccccc1,?,6%,-3%,4%,-8%
Cc1ccc(S(=O)(=O)N[C@H]2COC(=O)CC=C[C@@H](C)[C@H]3C=C[C@H](O)[C@@H](COC(=O)CC=C[C@H]2C)O3)cc1,.,-7%[11.4 µM],.,-2%[11.4 µM],-2%[11.5 µM]
CC1=N[C@@](C)(COC(=O)[C@]2(C)N[C@](C)(CO)CO2)COC1=O,6%[7.6 µM],0%[11.4 µM],6%[11.4 µM],0%[11.4 µM],12%[11.5 µM]
CNCC[C@H](Oc1ccccc1OC)c1ccccc1,?,?,?,20%[25.6 µM],21%
COC(=O)CNc1nc(-c2ccncc2)nc2ccccc12,13µM*,.,-5%,1%,-20%
O=C(O)c1cc2ccccc2c(S(=O)(=O)O)c1O,-9%[7.6 µM],6%[11.4 µM],16%[11.4 µM],2%[11.4 µM],-16%[11.5 µM]
S=C(c1ccc(-c2ccc(Cl)c(Cl)c2)o1)N1CCOCC1,14%,.,10µM*,17%,?
NC1(C(=O)NC2(C(=O)O)CCCC2)CCCC1,2%[7.6 µM],1%[11.4 µM],-4%[11.4 µM],3%[11.4 µM],-3%[11.5 µM]
O=C(O)c1ccc2cc[nH]c2c1,0.2µM*,-10%,3%,0%,-13%
COc1ccc(-c2cc(-c3cc(F)ccc3O)[nH]n2)cc1OC,29%,8%[11.4 µM],83%,-7%,32µM*
CCOC(=O)c1ccccc1NC(=O)CSc1nnc(COc2ccccc2)n1CC,4%,?,20%,16µM*,-17%
CCOC(=O)c1c(C)[nH]c(C(=O)OCC(=O)Nc2cc(C)ccc2OC)c1C,?,8%,15%,3%,-28%
COc1cc(C)cc2c(-c3c(O)cc(O)c4c3C[C@H](C)N[C@@H]4C)cc(-c3cc(-c4c(O)cc(O)c5c4C[C@H](C)N[C@@H]5C)c4cc(C)cc(OC)c4c3O)c(O)c12,?,4%[11.4 µM],4µM*,-1%[11.4 µM],-16%[11.5 µM]
